Pf Dd2 inh = qHTS Primary assay for Inhibitors of Plasmodium falciparum Dd2 growth in vitro; Potency, µM (highest dose often 28.9 µM), without a hit: at the highest dose activity, negative = inhibition, usual class: inhibitors; P. falciparum Dd2 growth, SYBR Green, 72 h; 120,000 tested, 4.3% active; active means well fitted inhibition curve with a large enough effect;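 further: plate controls were DMSO vehicle for no effect and reference drug for full effect; nearly all actives have a fitted effect of over 65% in size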
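Readout: SYBR Green fluorescence, 485 nm excitation, 535 nm emission, after ~16 h lysis at 37C. Before that, Dd2-infected red cells (2.5% hematocrit) grew 72 h with compound, 29 uM top final concentration.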
Active calls of the source: *; [ ] = dose if it differs, or a comment. The entries come from a sample that favours hits as a whole. Potency means the concentration at half of the fitted maximal effect.

For COc1ccccc1N1CCN([C@@H]2[C@H](O)[C@H](CO)O[C@@H]2CN)CC1 the results were Pf Dd2 inh 31%.
For COc1cccc(CC(=O)N2CCCn3nc(C)c(-c4ccnn4C(C)C)c32)c1 the results were Pf Dd2 inh -19%[44.1 µM].
`CCn1cc2nc(SCc3ccccc3)n(Cc3ccc(C)cc3)c(=O)c2n1` gave Pf Dd2 inh 1%.
For O=C(c1ccn(C(F)F)n1)N1CCc2nc(-c3ccc(Cl)cc3)[nH]c2C1 the results were Pf Dd2 inh 13µM*.
Screening Cn1cccc1CN1CC2(C1)NC(=O)c1ccccc1O2 returned Pf Dd2 inh inactive.
Screening Cc1cc(C)cc(NC(=O)CCCn2c3ccccc3c(=O)c3ccccc32)c1 returned Pf Dd2 inh 10µM*.
For CCn1cc(S(=O)(=O)N2CCC(Cc3nncn3CC)C2)cn1 (configuration not stated) the results were Pf Dd2 inh 37%.
CO[C@H]1[C@H](NC(=O)c2cc(C)oc2C)c2ccccc2C12CCNCC2 was read as Pf Dd2 inh -3%.
For COc1cccc(-c2ccc3c(N)c(C(=O)Nc4ccc(C)c(F)c4)sc3n2)c1 the results were Pf Dd2 inh 5%.
CCc1cc(=O)n(CC(=O)Nc2ccccc2C)c(-c2cccc(F)c2)n1 was read as Pf Dd2 inh -13%.
For CC(=O)N1CCN(C(=O)C[C@@H]2c3nc(NC(=O)C4CCC4)sc3C[C@@H]3[C@](C)(CO)[C@H](O)CC[C@]32C)CC1 the results were Pf Dd2 inh -22%.
COc1ccc(-c2nc3cc(C)ccc3cc2CN2CCCC(O)C2)cc1OC (configuration not stated) was read as Pf Dd2 inh -19%.
`O=C(NCc1ccco1)c1ccc2c(c1)N(Cc1ccccc1)C(=O)c1ccccc1S2` gave Pf Dd2 inh inactive.
For CCOC(=O)C1=CN(CC(=O)Nc2cccc(C)c2)S(=O)(=O)N=C1C the results were Pf Dd2 inh 11%.
O=C(c1nc2sccn2c1Br)N1CCN(c2ncccn2)CC1 was read as Pf Dd2 inh -4%.
Screening CCOC(=O)c1c(C)n(-c2ccccc2)c2ccc(OC(=O)c3c(F)cccc3F)cc12 returned Pf Dd2 inh -16%.
`COc1ccc(F)c(CN2CCCC3(CCN(c4cc(C)nc(N)n4)C3)C2)c1` (configuration not stated) gave Pf Dd2 inh 4µM*.
COc1cccc(CN2CCC(N3Cc4cnc(C)n4C3=O)CC2)c1 was read as Pf Dd2 inh inactive.
Screening O=C(O)CCCC(=O)N1Cc2ccccc2CC2(CCCN(CC3CCCC3)C2)C1 (configuration not stated) returned Pf Dd2 inh 10%.
CCOc1ccc(C2CC(=O)c3c([nH]c(C(=O)OC4CCC(C)CC4)c3C)C2)cc1 (configuration not stated) was read as Pf Dd2 inh -8%.
For O=C(NCCN1CCCCC1)c1ccc(-c2nnc3ccc(NC(=O)C4CCC4)cn23)cc1 the results were Pf Dd2 inh 1.3µM*.
`O=C(c1ccc2c(c1)N(Cc1ccc(F)cc1)C(=O)c1ccccc1S2(=O)=O)N1CCCC1` gave Pf Dd2 inh -10%.
Screening CCC(=O)N1CCc2cc(Br)cc(S(=O)(=O)N3CCN(c4ccccc4)CC3)c21 returned Pf Dd2 inh -3%.
COCCNC[C@@H]1C=C(C)[C@H](Cc2nnc(-c3ccc(N(C)C)cc3)o2)C[C@H]1C(C)C was read as Pf Dd2 inh 3.5µM*.
Screening CNC(=O)N1CCC(C2CCN(C3CCN(CCc4ccccc4)CC3)C2)CC1 (configuration not stated) returned Pf Dd2 inh -23%.
`c1ccc(-c2cnc([C@@H]3COCCN3Cc3cccnc3)[nH]2)cc1` gave Pf Dd2 inh 12%[44.1 µM].
CCCc1noc(-c2cn(C3CCN(C(=O)c4ccc(OCC)cc4)CC3)nn2)n1 was read as Pf Dd2 inh 194%.
Screening COCCNC(=O)c1ccc(-n2c(-c3ccccc3)cc3c2CCC(C)C3)cc1 (configuration not stated) returned Pf Dd2 inh -31%.
Screening O=C1NC(=NC2CCCCC2)C2(CCN(Cc3ccc(F)cc3)C2)N1c1cc(F)cc(F)c1 (configuration not stated) returned Pf Dd2 inh 1.8µM*.
For COCc1nc(CCNC(=O)NCCc2ccccc2)no1 the results were Pf Dd2 inh 40%.
Screening CC(C)NC(=O)c1ccc(Cn2c(SCc3ccc(F)cc3)nc3cccnc32)cc1 returned Pf Dd2 inh -7%.
For CC(C)N1CCN(C(=O)C2CCN(C(=O)N3CC4CC(C3)[C@H]3CCCC(=O)N3C4)CC2)CC1 (some centres not stated) the results were Pf Dd2 inh inactive.
For CN1CCCCCC(O)c2cc(C(=O)NC3CCN(Cc4ccccc4)CC3)ccc21 (configuration not stated) the results were Pf Dd2 inh -6%.
For COCC1(c2n[nH]c(C3CCOCC3)n2)CCC1 the results were Pf Dd2 inh -6%.

Screening data as filed in PubChem BioAssay.
